High-throughput results deposited in PubChem BioAssay by several laboratories.
The list is not random: actives were taken first. Their share in the collection is about 4%.
Jurkat NFkB inh: inhibitors of the PMA/ionomycin-induced NF-kB reporter in Jurkat cells. 330,000 tested, 0.53% active. PMA/ionomycin-induced NF-kB luciferase reporter, luminescence. inhibition, % at 4 µM; in the data active means inhibition above about 50%
Gli-Sufu antag: antagonists of Gli-Sufu signaling. Sufu-KO-LIGHT fibroblasts, Gli luciferase reporter luminescence. inhibition, % at 5 µM. 340,000 tested, 0.74% active;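 active means inhibition above about 55%, limit read from the data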;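 further: 0% = DMSO-treated cells and 100% = wells with medium but no cells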
Beta apoptosis: beta cell apoptosis inhibition; INS-1E cytokine-induced death, ATP luminescence, 48 h; percent of positive-control rescue, neutral wells zero; protection from apoptosis, % (test concentration not listed); 300,000 tested, 0.8% active; AID 435005;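 active means Every replicate reaches about 75%, or at least half do and their mean reaches it too, limit read from the data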;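 further: 0% = cytokine-treated negative control wells and 100% = positive control rescue; higher means more ATP so stronger rescue from cytokine killing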
697 NFkB inh: lowers PMA/ionomycin-induced NF-kB signal in 697 B cells; AID 435022; 697 B-cell NF-kB luciferase reporter, 16 h; 330,000 tested, 0.33% active; inhibition, % at 4 µM; in the data active means inhibition above about 35%
Mdm2 MdmX PPI: disrupts the human Mdm2-MdmX interaction; 330,000 tested, 3% active; SaOS-2 split-luciferase Mdm2/MdmX complementation, luminescence; inhibition, % at 8 µM; O15151+Q00987;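 active means inhibition of at least 50% at 8 µM in the primary screen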
Mdm2-MdmX conf: confirmation of human Mdm2/MdmX interaction inhibitors. shares compounds with Mdm2 MdmX PPI. Mdm2-MdmX binding, luminescent assay. inhibition, % at 8 µM. 10,000 tested, 55% active. AID 489028; in the data active means inhibition above about 40%
Full FLuc ctr: full-length luciferase inhibition in Mdm2/MdmX counter-screen. AID 504607. inhibition, % at 8 µM. shares compounds with Mdm2 MdmX PPI. 6,200 tested, 77% active. SaOS-2 full-length luciferase counterscreen, luminescence;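 active means mean inhibition at 8 µM reaching about 37%, which flags the compound as non-specific, limit read from the data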;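 further: p53-null SaOS-2 cells with luciferase driven by a doxycycline-inducible promoter; compound on cells about two nights before reading with doxycycline added after day one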
* = called active by the depositor; x = not tested or not shown.

SMILES	Jurkat NFkB inh	Gli-Sufu antag	Beta apoptosis	697 NFkB inh	Mdm2 MdmX PPI	Mdm2-MdmX conf	Full FLuc ctr
Cn1nnnc1Sc1ncnc2scc(-c3ccc(C#N)cc3)c12	-9.1	35.7	-39.9	-245.9	87.2*	78.6*	59.6*
CC1CCC(C(C)C)C(OC(=O)Cn2c(-c3ccc(Cl)cc3)[n+](C)c3ccccc32)C1 (centres undefined)	31.8	71.8*	99.7*	-72.9	100.1*	96.3*	52.2*
CCCCOc1ccc(C2CCC(C(C)=O)C(C)C2)cc1 (centres undefined)	-75.4	24.2	5.4	-66.8	10.9	x	x
COc1ccc(C(=O)/C=C/C(=O)N(CC(=O)NC2CCCCC2)CC2CCCO2)c(O)c1 (centres undefined)	13.3	1.1	48.7	-0.5	59.6*	29.1	x
O=Cc1ccc(O)c2ncccc12	14.6	64.2*	x	-5.1	56.0*	34.0	x
Cc1nc2nc(SCC(=O)NCCCN3CCCC3)nn2c(C)c1Cc1ccccc1Cl	-0.9	30.8	0.7	-10.1	20.8	x	x
CN(C)c1ccc(-c2nnn(CC(=O)NCc3ccc4c(c3)OCO4)n2)cc1	-2.8	-27.9	-5.7	8.6	8.2	x	x
O=C(N/N=C(\Cc1ncc[nH]1)c1ccccc1)c1cccnc1	-5.6	36.7	6.8	9.4	53.9*	63.5*	33.1
CCCOc1ccc(-c2c(=O)n(OCC(=O)OCC)c3ccccc3[n+]2[O-])cc1	-95.6	25.4	-3.8	-129.0	-9.1	x	x
CCOC(=O)c1c(NC(=O)c2ccc(S(=O)(=O)N3CCOCC3)cc2)sc2c1CC(C)(C)NC2(C)C	19.0	15.8	-1.1	-16.2	55.4*	34.4	x
CC(=O)c1ccc(N2CCN(S(=O)(=O)c3c(C(=O)N4CCCC4)c(C)n(C)c3C)CC2)cc1	-8.9	-10.3	-9.5	-1.6	17.0	x	x
CS(=O)(=O)c1nc([N+](=O)[O-])nn1CCCc1ccccc1	14.3	-0.4	-78.3	0.7	55.2*	19.1	x
N#Cc1ccc(C(=O)Nc2nc3ccccc3[nH]2)cc1	-108.3	-155.0	8.1	-115.0	-46.1	x	x
O=C(Oc1c(CN2CCOCC2)cc(Cl)c2cccnc12)c1ccccc1Br	7.3	-4.2	97.4*	5.1	51.8*	32.4	x
CCCCc1cc(=O)oc2cc(OCc3nn[nH]n3)ccc12	12.1	0.2	-1.0	7.4	17.0	x	x
O=S(=O)(c1ccccc1)c1cnc(-c2ccccc2)nc1N1CCCC1	-10.1	-33.6	11.4	-36.8	2.1	x	x
COc1cc(CNCCCN2CCOCC2)cc(Br)c1OCc1ccc(Cl)cc1	19.9	32.3	18.9	-4.7	69.1*	45.4*	58.9*
O=C(N/N=C/c1ccc([N+](=O)[O-])o1)c1cn2ccc3ccccc3c2n1	-6.2	-5.7	-2.9	3.8	82.0*	9.2	x
Cc1ccc(-c2nn(-c3cc(N4CCNCC4)ccc3[N+](=O)[O-])c(=O)c3ccccc23)cc1	3.4	0.3	6.1	7.6	100.4*	28.9	x
O=C(COc1ccc(Cl)cc1Cl)N1CCCN(C(=O)COc2ccc(Cl)cc2Cl)CC1	-0.6	-2.7	16.8	22.3	58.7*	21.1	x
O=C(Nc1cccnc1)c1cccc(NC(=O)c2ccco2)c1	-3.1	2.7	-3.7	17.7	9.7	x	x
N=c1n(CCN2CCCC2)c2ccccc2n1CC(O)c1ccc(Cl)c(Cl)c1 (centres undefined)	-6.5	24.7	3.8	3.9	95.5*	98.8*	103.5*
C/C(=N\NC(=O)c1nnn(-c2nonc2N)c1-c1cccs1)c1ccc(C)cc1	0.8	-9.6	2.1	2.6	70.6*	2.2	x
CCOC(=O)C1CCN(c2nc3cc(OC)ccc3cc2C#N)CC1	9.2	-2.5	-6.5	-14.1	4.5	x	x
CC(C)OCCCN(C)C1CCN(S(=O)(=O)c2csc(C(N)=O)c2)CC1	3.1	11.8	-4.7	5.4	12.3	x	x
O=C(c1ccc(Cl)cc1)C1CCN(Cc2ccccc2)CC1	-0.7	10.8	-2.1	5.9	22.3	x	x
